The supplement of paper PMC10849652
Of roughly 8,800 targets only a part is listed; those with a hit were picked by preference. About 0.5% of all pairs of compound and target were hits. Values without a mark were called inactive.

Assays:
Experiment in all cases: log2 fold change, soluble protein after heating vs DMSO (PISA); higher = thermal stabilisation; K562 lysate, 10 uM; active = over 0.2 and 3.5 SD of the protein, either way, in both replicates (recomputed)
[1] = compound: CCCS(=O)(=O)Nc1ccc(F)c(C(=O)c2c[nH]c3ncc(-c4ccc(Cl)cc4)cc23)c1F [vemurafenib]
Method in brief: (§1)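 Pellets of K562 cells were dounce-homogenised in PBS pH 7.4 with 1 mM MgCl2, and the crude extract was held at 1 mg/mL protein for a 30 min treatment with 10 μM compound. Aliquots were heated for 3 min over 48°C-58°C and pooled before NP-40 was added to 0.5% at 4°C. The supernatant from 21,000xg for 90 min was quantified by TMTpro 16plex LC-MS/MS with channel sums equalised. Values are reported from duplicates as log-two fold change in thermal stability relative to solvent controls.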

[2] = compound: CCCS(=O)(=O)Nc1ccc(F)c(C(=O)c2c[nH]c3ncc(Cl)cc23)c1F
Method in brief: as §1

[3] = compound: CCN(CCCOc1ccc2c(Nc3cc(CC(=O)Nc4cccc(F)c4)[nH]n3)ncnc2c1)CCOP(=O)(O)O [barasertib]
Method in brief: as §1

[4] = compound: CC[C@@H]1C(=O)N(C)c2cnc(Nc3ccc(C(=O)NC4CCN(C)CC4)cc3OC)nc2N1C1CCCC1
Method in brief: as §1

[5] = compound: CC[C@@H]1C(=O)N(C)c2cnc(Nc3ccc(C(=O)N[C@H]4CC[C@H](N5CCN(CC6CC6)CC5)CC4)cc3OC)nc2N1C(C)C [volasertib]
Method in brief: as §1

[6] = compound: CCn1c(C(=O)N(C2CC2)C2CC2)cc2c3c(ncn3C)c(Nc3cc(C)n(C)n3)nc21
Method in brief: as §1

[7] = compound: CCn1cc(-c2ccnc3[nH]c(-c4cccc(CN(C)C)c4)cc23)c(-c2ccc(NC(=O)N(C)C)cc2)n1
Method in brief: as §1

[8] = compound: CN1CCC(CNc2ccc3ncc(-c4cccc(OC(F)(F)F)c4)n3n2)CC1
Method in brief: as §1

[9] = compound: CN1CCN(CCOc2cc(OC3CCOCC3)c3c(Nc4c(Cl)ccc5c4OCO5)ncnc3c2)CC1 [saracatinib]
Method in brief: as §1

[10] = compound: CN1CCN(c2nc(C3=C(c4c[nH]c5ccccc45)C(=O)NC3=O)c3ccccc3n2)CC1 [sotrastaurin]
Method in brief: as §1

Chain of UniProt Q96EE3 (Q96EE3 whole entry, looked up): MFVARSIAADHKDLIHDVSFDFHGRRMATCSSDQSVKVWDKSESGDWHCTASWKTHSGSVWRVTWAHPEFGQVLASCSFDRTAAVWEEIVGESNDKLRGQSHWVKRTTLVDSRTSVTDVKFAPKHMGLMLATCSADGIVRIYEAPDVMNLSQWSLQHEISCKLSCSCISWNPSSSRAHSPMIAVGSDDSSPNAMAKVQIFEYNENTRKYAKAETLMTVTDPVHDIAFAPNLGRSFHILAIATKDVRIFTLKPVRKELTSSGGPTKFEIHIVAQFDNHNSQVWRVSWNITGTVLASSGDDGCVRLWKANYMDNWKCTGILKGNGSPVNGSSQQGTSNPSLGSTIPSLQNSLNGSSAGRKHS
Chain of UniProt P52756 (P52756 whole entry, looked up): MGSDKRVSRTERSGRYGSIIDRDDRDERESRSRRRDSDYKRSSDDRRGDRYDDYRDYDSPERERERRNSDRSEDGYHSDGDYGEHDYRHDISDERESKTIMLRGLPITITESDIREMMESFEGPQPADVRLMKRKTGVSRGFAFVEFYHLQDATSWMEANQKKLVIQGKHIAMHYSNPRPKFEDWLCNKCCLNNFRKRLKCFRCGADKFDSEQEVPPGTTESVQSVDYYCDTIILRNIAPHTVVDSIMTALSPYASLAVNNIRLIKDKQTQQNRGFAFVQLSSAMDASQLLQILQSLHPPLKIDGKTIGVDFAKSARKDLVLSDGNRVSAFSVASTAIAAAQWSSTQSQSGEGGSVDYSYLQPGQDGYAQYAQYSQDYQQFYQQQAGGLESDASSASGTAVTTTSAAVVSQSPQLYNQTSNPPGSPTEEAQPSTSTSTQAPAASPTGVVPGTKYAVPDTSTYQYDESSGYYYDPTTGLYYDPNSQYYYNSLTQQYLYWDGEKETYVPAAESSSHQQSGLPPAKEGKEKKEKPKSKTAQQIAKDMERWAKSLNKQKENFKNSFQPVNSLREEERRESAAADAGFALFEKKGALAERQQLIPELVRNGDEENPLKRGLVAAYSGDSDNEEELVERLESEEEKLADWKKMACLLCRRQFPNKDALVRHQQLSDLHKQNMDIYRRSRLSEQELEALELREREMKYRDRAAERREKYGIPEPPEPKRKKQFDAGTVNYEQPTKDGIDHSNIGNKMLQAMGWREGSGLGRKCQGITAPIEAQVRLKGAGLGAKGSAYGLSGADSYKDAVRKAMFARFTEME
Chain of UniProt P35241 (P35241 whole entry, looked up): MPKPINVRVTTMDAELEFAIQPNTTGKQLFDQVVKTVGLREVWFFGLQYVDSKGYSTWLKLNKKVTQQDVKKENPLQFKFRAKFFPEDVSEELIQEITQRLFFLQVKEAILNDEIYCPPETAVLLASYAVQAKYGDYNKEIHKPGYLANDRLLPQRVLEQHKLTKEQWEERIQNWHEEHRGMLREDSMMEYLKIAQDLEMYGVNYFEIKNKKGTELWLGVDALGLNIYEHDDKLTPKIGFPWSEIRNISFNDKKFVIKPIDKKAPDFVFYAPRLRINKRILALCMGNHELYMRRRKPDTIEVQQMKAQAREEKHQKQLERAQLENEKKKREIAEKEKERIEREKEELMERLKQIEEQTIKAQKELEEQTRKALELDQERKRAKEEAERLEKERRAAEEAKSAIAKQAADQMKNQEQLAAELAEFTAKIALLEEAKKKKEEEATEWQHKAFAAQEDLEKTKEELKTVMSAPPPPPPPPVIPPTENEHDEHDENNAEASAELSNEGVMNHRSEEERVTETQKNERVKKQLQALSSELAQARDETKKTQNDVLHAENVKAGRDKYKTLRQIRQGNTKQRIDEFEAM
Chain of UniProt Q15418 (Q15418 whole entry, looked up): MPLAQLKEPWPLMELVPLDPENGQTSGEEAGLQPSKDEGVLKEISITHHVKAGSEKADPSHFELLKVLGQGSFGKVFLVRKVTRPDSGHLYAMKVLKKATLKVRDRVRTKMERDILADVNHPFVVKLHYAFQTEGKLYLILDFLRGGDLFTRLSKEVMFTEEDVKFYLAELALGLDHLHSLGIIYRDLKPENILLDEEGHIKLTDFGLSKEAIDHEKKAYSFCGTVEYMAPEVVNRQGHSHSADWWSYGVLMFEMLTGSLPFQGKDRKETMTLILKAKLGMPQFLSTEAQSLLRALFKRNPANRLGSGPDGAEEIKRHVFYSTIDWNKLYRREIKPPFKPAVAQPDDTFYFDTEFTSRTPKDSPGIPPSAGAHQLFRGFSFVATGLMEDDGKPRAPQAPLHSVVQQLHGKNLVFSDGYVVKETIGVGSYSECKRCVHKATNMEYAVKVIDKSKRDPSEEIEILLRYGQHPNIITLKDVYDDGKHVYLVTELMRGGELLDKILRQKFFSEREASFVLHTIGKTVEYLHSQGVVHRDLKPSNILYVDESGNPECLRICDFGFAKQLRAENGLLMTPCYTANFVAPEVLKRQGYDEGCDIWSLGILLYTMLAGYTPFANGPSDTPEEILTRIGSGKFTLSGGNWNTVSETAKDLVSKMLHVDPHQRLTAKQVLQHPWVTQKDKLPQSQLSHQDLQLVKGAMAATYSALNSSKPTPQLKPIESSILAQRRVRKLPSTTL
Chain of UniProt Q15287 (Q15287 whole entry, looked up): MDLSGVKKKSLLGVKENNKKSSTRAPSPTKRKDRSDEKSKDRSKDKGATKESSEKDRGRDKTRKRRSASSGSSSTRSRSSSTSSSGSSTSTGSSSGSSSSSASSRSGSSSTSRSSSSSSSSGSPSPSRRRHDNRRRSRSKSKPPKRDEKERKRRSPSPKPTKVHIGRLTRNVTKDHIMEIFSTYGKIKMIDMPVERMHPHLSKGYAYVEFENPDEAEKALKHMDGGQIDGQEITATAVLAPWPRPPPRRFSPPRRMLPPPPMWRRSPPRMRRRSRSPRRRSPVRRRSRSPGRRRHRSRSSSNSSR
Chain of UniProt Q99442 (Q99442 whole entry, looked up): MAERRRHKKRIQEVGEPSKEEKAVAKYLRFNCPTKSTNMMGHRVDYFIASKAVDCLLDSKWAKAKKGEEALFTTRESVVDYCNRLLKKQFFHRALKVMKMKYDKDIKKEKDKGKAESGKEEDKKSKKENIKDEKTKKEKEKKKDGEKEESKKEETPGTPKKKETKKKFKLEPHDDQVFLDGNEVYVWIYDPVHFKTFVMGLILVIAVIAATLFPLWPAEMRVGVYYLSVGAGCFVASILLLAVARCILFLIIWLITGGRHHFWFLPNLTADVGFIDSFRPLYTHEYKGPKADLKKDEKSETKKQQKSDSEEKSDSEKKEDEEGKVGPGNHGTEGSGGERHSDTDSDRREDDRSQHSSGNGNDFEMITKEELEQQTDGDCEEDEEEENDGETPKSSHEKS
Chain of UniProt Q96HR9 (Q96HR9 whole entry, looked up): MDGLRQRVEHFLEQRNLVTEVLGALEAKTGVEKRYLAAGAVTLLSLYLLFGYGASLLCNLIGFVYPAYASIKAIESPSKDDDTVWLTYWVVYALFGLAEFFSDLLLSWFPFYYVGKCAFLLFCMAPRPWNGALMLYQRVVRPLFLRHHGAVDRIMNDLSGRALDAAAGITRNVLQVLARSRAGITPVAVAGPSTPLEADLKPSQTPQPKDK
Chain of UniProt P51159 (P51159 whole entry, looked up): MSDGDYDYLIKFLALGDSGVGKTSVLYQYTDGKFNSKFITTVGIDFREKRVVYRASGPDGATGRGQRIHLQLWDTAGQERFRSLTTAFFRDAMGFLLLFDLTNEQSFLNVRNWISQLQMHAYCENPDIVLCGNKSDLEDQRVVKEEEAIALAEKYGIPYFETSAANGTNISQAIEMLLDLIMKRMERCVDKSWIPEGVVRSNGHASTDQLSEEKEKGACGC
Chain of UniProt Q02094 (Q02094 whole entry, looked up): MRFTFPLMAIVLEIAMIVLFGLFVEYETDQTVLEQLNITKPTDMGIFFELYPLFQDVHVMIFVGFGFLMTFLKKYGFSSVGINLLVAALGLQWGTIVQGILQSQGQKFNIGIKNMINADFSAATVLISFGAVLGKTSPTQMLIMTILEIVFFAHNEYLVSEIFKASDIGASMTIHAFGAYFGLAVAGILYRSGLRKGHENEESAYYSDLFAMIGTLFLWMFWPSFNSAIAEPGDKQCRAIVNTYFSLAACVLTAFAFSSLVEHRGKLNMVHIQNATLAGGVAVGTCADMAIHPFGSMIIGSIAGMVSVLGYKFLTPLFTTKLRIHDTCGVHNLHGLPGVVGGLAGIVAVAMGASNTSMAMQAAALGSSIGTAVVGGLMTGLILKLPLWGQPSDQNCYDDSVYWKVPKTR
Chain of UniProt P78406 (P78406 whole entry, looked up): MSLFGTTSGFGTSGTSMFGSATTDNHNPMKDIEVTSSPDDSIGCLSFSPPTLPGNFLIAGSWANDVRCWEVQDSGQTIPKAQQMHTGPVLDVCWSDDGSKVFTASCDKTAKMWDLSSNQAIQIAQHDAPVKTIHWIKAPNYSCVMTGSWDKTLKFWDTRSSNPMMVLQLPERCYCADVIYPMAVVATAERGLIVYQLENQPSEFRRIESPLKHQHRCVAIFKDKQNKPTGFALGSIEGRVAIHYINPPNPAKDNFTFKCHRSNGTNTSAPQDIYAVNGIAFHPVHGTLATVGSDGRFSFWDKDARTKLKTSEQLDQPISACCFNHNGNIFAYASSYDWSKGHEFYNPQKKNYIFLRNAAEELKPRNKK
Chain of UniProt Q9Y3T6 (Q9Y3T6 whole entry, looked up, one chain of several): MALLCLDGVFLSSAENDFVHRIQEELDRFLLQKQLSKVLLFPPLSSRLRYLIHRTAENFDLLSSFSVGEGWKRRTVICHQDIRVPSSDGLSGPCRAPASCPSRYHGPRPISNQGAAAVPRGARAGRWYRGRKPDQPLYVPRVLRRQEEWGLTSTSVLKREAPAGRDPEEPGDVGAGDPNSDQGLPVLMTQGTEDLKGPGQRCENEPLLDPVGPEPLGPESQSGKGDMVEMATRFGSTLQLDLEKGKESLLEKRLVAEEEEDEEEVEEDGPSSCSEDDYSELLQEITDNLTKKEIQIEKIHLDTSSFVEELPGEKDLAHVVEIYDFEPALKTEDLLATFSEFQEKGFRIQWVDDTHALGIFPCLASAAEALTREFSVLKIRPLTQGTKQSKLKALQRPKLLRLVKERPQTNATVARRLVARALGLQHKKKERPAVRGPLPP

Target	log2 fold change [1]	log2 fold change [2]	log2 fold change [3]	log2 fold change [4]	log2 fold change [5]	log2 fold change [6]	log2 fold change [7]	log2 fold change [8]	log2 fold change [9]	log2 fold change [10]
RPS9 (UniProt P46781)	-0.037	-0.01	-0.003	-0.074	-0.005	0.03	0.302 (active)	-0.063	0	-0.023
RBM5 (UniProt P52756)	-0.021	-0.018	0.087	0.013	-0.277	0.064	0.048	-0.012	-0.039	-0.03
REEP6 (UniProt Q96HR9)	0.072	0.021	0.093	-0.022	0.077	0	-0.358 (active)	0.072	0.094	0.017
RFC5 (UniProt P40937)	0.034	-0.003	-0.017	-0.039	-0.079	0.022	0.137	0.005	0.008	0.043
RAE1 (UniProt P78406)	-0.017	-0.021	-0.051	0.04	-0.081	0.018	-0.355 (active)	0.131	0.039	0.044
RAB27A (UniProt P51159)	-0.037	-0.024	0.012	-0.056	-0.082	0.034	0.679 (active)	-0.048	0.021	0.001
RPS6KA1 (UniProt Q15418)	-0.037	-0.004	-0.006	0.037	0.029	0.019	-0.004	0.116	0.101	0.103
SEC62 (UniProt Q99442)	-0.024	0.039	0.027	0.017	0.011	0	0.373 (active)	-0.12	-0.011	-0.04
RNPS1 (UniProt Q15287)	-0.03	0.001	-0.008	-0.175	0.043	-0.022	0.02	0.077	-0.04	-0.003
ROCK1 (UniProt Q13464)	0.014	0.004	0.004	0.018	-0.045	0.001	-0.017	0.025	-0.017	0.015
RDX (UniProt P35241)	0	-0.008	0.003	0.016	0.017	-0.018	0.712 (active)	-0.109	-0.018	-0.013
RHAG (UniProt Q02094)	-0.032	-0.116	0.054	-0.16	0.053	-0.003	-0.413 (active)	0.121	0.053	0.029
SEH1L isoform 1 (UniProt Q96EE3)	-0.029	-0.001	0.004	0.069	0.216 (active)	-0.015	-0.022	0.021	-0.005	-0.01
RPL8 (UniProt P62917)	-0.055	0.013	-0.042	-0.09	-0.012	0.021	0.208	-0.014	-0.009	-0.038
R3HCC1 (UniProt Q9Y3T6)	0.07	0.036	0.009	0.044	-0.015	-0.022	-0.066	0.082	0.029	0.021
